Measurements as given in PubChem BioAssay (NCATS).
Inconclusive results are not listed. Active and inactive are the calls of the source. Calls follow the shape of the dose curve; as a rule, active = well fitted activation curve with a large enough effect; inconclusive = small, poorly fitted or top-dose-only effect; inactive = flat fitted curve, though single readings scatter.

Assay: Validation screen for small molecules that induce DNA re-replication in SW480 colon adenocarcinoma cells (AID 504364); also: 0% is about no effect
Conditions: DNA re-replication phenotype (high-content imaging); series mostly up to 46.1 µM; activity (re-replication induction): at the top concentration
Excerpt: H Molecular Libraries Probe Production Network [MLPCN]
NIH Chemical Genomics Center [NCGC]
Assay Provider: Melvin DePamphilis, NICHD, NIH
Eukaryotic cells normally restrict genome duplication to once per cell division. When this process is aberrant, DNA re-replication occurs when cells reinitiate DNA replication before the first round of replication is complete. DNA re-replication induces the DNA damage response, arrests cell proliferation, and triggers apoptosis. The cell cycle components cyclin A, Cdt-1, Cdc6 and geminin are critical regulators of this process and their misregulation results in DNA re-replication in normal and cancer cells. To identify compounds that induce re-replication in normal cells, an image-based assay was used to measure DNA content of nuclei, as detected by the fluorescent DNA binding dye, Hoechst. Cell nuclei were imaged by a fluorescence scanning plate imager and compounds that induce DNA re-replication were identified by the increase of nuclei with elevated fluorescence intensity.#
For screening, 250 cells in 5 uL/well were dispensed into black clear 1536-well plates (Aurora) using a solenoid-based dispenser. Following transfer of 23 nL compound or DMSO vehicle by a pin tool, the plates were incubated 48 hr at 37 C and 5% CO2. After addition of 1 uL/well Hoescht stain, the plates were incubated 40 min at 37 C, 5% CO2 and total intensity of fluorescent objects (nuclei) were enumerated by an Acumen Explorer Ex3 (TTP LabTech) fluorescence scanning plate imager (405 nm excitation, 500-530 nm emission).
Keywords: NIH Roadmap, MLPCN, MLI, MLSMR, qHTS, NCGC, DNA replication, cancer

Question: Which “activity (re-replication induction)” value does the source give for `O=C(O)C1C2CCC(O2)C1C(=O)O` (stereo not given) here?
Answer: -1.35% (inactive)

Question: Which “activity (re-replication induction)” value does the source give for `C[C@]12CC[C@H](OS(=O)(=O)O)CC1=CCC1C2CC[C@]2(C)C(=O)CC[C@@H]12` (stereo not given in full) here?
Answer: -7.34% (inactive)

Question: For `CCN(CC)C(=O)N[C@@H]1C[C@@H]2c3cccc4[nH]cc(c34)C[C@H]2N(C)C1`, which “activity (re-replication induction)” value is on record?
Answer: 8.7% (inactive)

Question: For `COc1ccc2c(c1O)-c1cccc3c1C(C2)N(C)CC3` (stereo not given), which “activity (re-replication induction)” value is on record?
Answer: -16.5% (inactive)

Question: Which “activity (re-replication induction)” value does the source give for `NC(Cn1ccc(=O)[nH]c1=O)C(=O)O` (stereo not given) here?
Answer: -5.67% (inactive)

Question: For `NNCc1cccc(O)c1`, which “activity (re-replication induction)” value is on record?
Answer: -31.6% (inactive)

Question: Which “activity (re-replication induction)” value does the source give for `CCN1C[C@]2(C)CC[C@H](O)[C@@]34[C@@H]5C[C@@H]6[C@@H](OC)C[C@@](O)(C5[C@H]6O)[C@@H](C[C@@H]23)[C@@H]14` here?
Answer: -0.16% (inactive)

Question: For `COC(=O)C(N)CCCN=C(N)N[N+](=O)[O-]` (stereo not given), which “activity (re-replication induction)” value is on record?
Answer: -2.71% (inactive)

Question: For `CC12CCC3C(CCC4=C(O)C(=O)CCC43C)C1CCC2=O` (stereo not given), which “activity (re-replication induction)” value is on record?
Answer: -1.53% (inactive)

Question: With `CCCN(CCC)C(=O)Cc1c(-c2ccc(Cl)cc2)nc2c(Cl)cc(Cl)cn12` as the compound, how does the “activity (re-replication induction)” value read?
Answer: 19.8% (inactive)

Question: For `C[C@@H]1O[C@@H](O[C@H]2C[C@@H](O)[C@]3(CO)[C@H]4[C@H](O)C[C@]5(C)[C@@H]([C@@H]6COC(=O)C6)CC[C@]5(O)[C@@H]4CC[C@]3(O)C2)[C@H](O)[C@H](O)[C@H]1O`, which “activity (re-replication induction)” value is on record?
Answer: 4.11% (inactive)

Question: With `COc1ccc2c3c1O[C@H]1C(=O)CC[C@@]4(O)C(C2)N(CC2CC2)CCC314` (stereo not given in full) as the compound, how does the “activity (re-replication induction)” value read?
Answer: -4.75% (inactive)

Question: With `COc1cc(C[C@@H](C)N)c(OC)cc1I` as the compound, how does the “activity (re-replication induction)” value read?
Answer: 11.3% (inactive)

Question: Which “activity (re-replication induction)” value does the source give for `CN1CCC23CCCC[C@H]2C1Cc1ccc(O)cc13` (stereo not given in full) here?
Answer: -8.12% (inactive)

Question: Which “activity (re-replication induction)” value does the source give for `CCNC(=O)[C@H]1O[C@@H](n2cnc3c(N)ncnc32)[C@H](O)[C@H]1O` here?
Answer: -0.711% (inactive)

Question: For `CCCN(CCC)[C@@H]1CCc2c(F)ccc(O)c2C1`, which “activity (re-replication induction)” value is on record?
Answer: 7.71% (inactive)

Question: For `CCCN1CCC[C@@H](c2cccc(C#N)c2)C1`, which “activity (re-replication induction)” value is on record?
Answer: -10.5% (inactive)

Question: With `C#CCN(C)C(C)Cc1ccccc1` (stereo not given) as the compound, how does the “activity (re-replication induction)” value read?
Answer: -1.31% (inactive)

Question: For `C[N+]1(C)C2CC(OC(=O)C(CO)c3ccccc3)CC1C1OC12` (stereo not given), which outcome is on record?
Answer: inactive

Question: With `CCCCN1C2CCC1CC(OC(c1ccc(F)cc1)c1ccc(F)cc1)C2` (stereo not given) as the compound, how does the “activity (re-replication induction)” value read?
Answer: -20.7% (inactive)

Question: For `CCc1c(C(=O)OC)ncc2[nH]c3cc(OC)c(OC)cc3c12`, which “activity (re-replication induction)” value is on record?
Answer: -0.622% (inactive)

Question: With `CCCC[N+]1(C)C2CC(OC(=O)C(CO)c3ccccc3)CC1C1OC12` (stereo not given) as the compound, how does the “activity (re-replication induction)” value read?
Answer: -2.39% (inactive)

Question: For `CC(C)(O)C1C2OC(=O)C1[C@]1(O)C[C@H]3O[C@]34C(=O)O[C@H]2[C@]14C` (stereo not given in full) (tested in a mixture with another compound), which “activity (re-replication induction)” value is on record?
Answer: 0.88% (inactive)

Question: Which “activity (re-replication induction)” value does the source give for `C=CCN1CCc2cccc3c2C1Cc1ccc(O)c(O)c1-3` (stereo not given) here?
Answer: 1.43% (inactive)

Question: With `N#CC(=Cc1ccc(O)c(O)c1)C(N)=S` as the compound, how does the “activity (re-replication induction)” value read?
Answer: 5.42% (inactive)

Question: For `CC1Cc2cc3c(cc2C(c2ccc(N)cc2)=NN1)OCO3` (stereo not given), which “activity (re-replication induction)” value is on record?
Answer: 1.59% (inactive)

Question: For `COc1cc(C=C(C#N)C#N)cc(O)c1O`, which “activity (re-replication induction)” value is on record?
Answer: 1.48% (inactive)

Question: Which “activity (re-replication induction)” value does the source give for `C[C@]12CC[C@H]3[C@@H](CCC4C[C@H](O)CC[C@@]43C)[C@@H]1CC[C@@H]2O` (stereo not given in full) here?
Answer: -11.7% (inactive)

Question: Which “activity (re-replication induction)” value does the source give for `Oc1ccc2c3c1O[C@H]1[C@@H](O)CC[C@@]4(O)C(C2)N(CC2CCC2)CCC314` (stereo not given in full) here?
Answer: -1.5% (inactive)

Question: Which “activity (re-replication induction)” value does the source give for `CN1C[C@@H](CS(=O)(=O)N(C)C)C[C@@H]2c3cccc4c3c(cn4C)C[C@H]21` here?
Answer: 1.41% (inactive)

Question: With `CCCN1CCCC(c2cccc(O)c2)C1` (stereo not given) as the compound, how does the “activity (re-replication induction)” value read?
Answer: -7.74% (inactive)

Question: With `C[C@]12CC[C@H](O)CC1=CCC1C2CC[C@]2(C)C(=O)CC[C@@H]12` (stereo not given in full) as the compound, how does the “activity (re-replication induction)” value read?
Answer: -1.35% (inactive)

Question: With `CC[C@@H](CO)NC(=O)[C@H]1C=C2c3cccc4c3c(cn4C)C[C@H]2N(C)C1` as the compound, how does the “activity (re-replication induction)” value read?
Answer: -1.37% (inactive)

Question: For `C[C@]12CC[C@@H](O)CC1CCC1C2CC[C@]2(C)C(=O)CC[C@@H]12` (stereo not given in full), which “activity (re-replication induction)” value is on record?
Answer: 3.39% (inactive)

Question: With `O=C(OC1CCN(CCCl)CC1)C(c1ccccc1)c1ccccc1` as the compound, how does the “activity (re-replication induction)” value read?
Answer: 5.09% (inactive)

Question: For `C/C=C(/C)C(=O)O[C@H]1C(C)=C2C([C@@H]1OC(=O)CCCCCCC)[C@@](C)(OC(C)=O)C[C@@H](OC(=O)CCC)[C@@]1(O)[C@H]2OC(=O)[C@@]1(C)O` (stereo not given in full), which “activity (re-replication induction)” value is on record?
Answer: -4.01% (inactive)

Question: Which “activity (re-replication induction)” value does the source give for `CCCN1CCC[C@@H]2Cc3n[nH]cc3C[C@H]21` here?
Answer: -2.48% (inactive)

Question: For `CCCN1CCc2cccc3c2C1Cc1ccc(O)c(O)c1-3` (stereo not given), which “activity (re-replication induction)” value is on record?
Answer: 1.88% (inactive)

Question: With `C=CCN1CC[C@@]2(C)c3cc(O)ccc3CC1[C@@H]2C` as the compound, how does the “activity (re-replication induction)” value read?
Answer: -9.21% (inactive)

Question: Which “activity (re-replication induction)” value does the source give for `Nc1ncnc2c1ncn2[C@@H]1O[C@H](COP(=O)(O)CP(=O)(O)OP(=O)(O)O)[C@H](O)[C@H]1O` here?
Answer: -2.27% (inactive)
